Results on 21 compounds are retold here after PubChem BioAssay (EPA / NIEHS).

Each structure is given as a SMILES string. Records with an inconclusive call do not appear. Activity calls are given as the source filed them. The calls were made as follows: active = hit-call score of the fitted dose curve at least 0.9, where 1 is the maximum; inactive = score below 0.9.

Read-out in the assay: ABC Transporter (ABCB11), ABCB11 (gene 8647)
Put plainly: CLD_ABCB11_24hr: CellzDirect (CLD) Gene Expression Assay for ABC Transporter (ABCB11) at 24 hours (AID 2283674). As to the method:
CLD_24hr is a cell-based, multiplexed-readout assay that uses hepatocyte, a human liver primary cell, with measurements taken at 24 hours after chemical dosing in a 96-well plate.CLD_ABCB11_24hr is one of 16 assay component(s) measured or calculated from the CLD_24hr assay. It is designed to make measurements of mRNA induction, a form of inducible reporter, as detected with chemiluminescence signals by Quantitative Nuclease Protection Assay (qNPA) technology.Data from the assay component CLD_ABCB11_24hr was analyzed at the endpoint, CLD_ABCB11_24hr, in the positive analysis fitting direction relative to DMSO as the negative control and baseline of activity. Using a type of inducible reporter, gain-of-signal activity can be used to understand changes in the reporter gene as they relate to the gene ABCB11. Furthermore, this assay endpoint can be referred to as a primary readout. To generalize the intended target to other relatable targets, this assay endpoint is annotated to the transporter intended target family, where subfamily is ABC transporter.
Human hepatocyte cultures were treated daily for two consecutive days with fresh dosing solutions containing appropriate concentrations of the 320 ToxCast chemicals (chemical identities were blinded to CellzDirect and other ToxCast collaborators), vehicle control (0.2% DMSO), and positive control inducers as summarized in Table 1. Due to the large number of treatment groups and chemicals examined, the ToxCast chemicals were divided into two groups (spanning two independent cultures of hepatocytes from separate donor preparations (Hu778: ToxCast plates 1 and 2; Hu776: ToxCast plates 3 and 4). Each preparation of human hepatocyte cultures was treated with respective vehicle control, medium only control, set of six positive controls/reference chemicals for the five hepatic receptor pathways, and a subset of eight of the ToxCast chemicals (indoxacarb, pyrithiobac-sodium, norflurazon, cyhalofop-butyl, methomyl, thiram, acetochlor, and propiconazole). These replicate data, coupled with internal replicates designed within the blinded ToxCast chemical library, provided additional data to evaluate interindividual differences between hepatocyte preparations and their potential impact on chemical profiles.Cell morphology and integrity were evaluated using phase-contrast microscopy as an indicator of hepatocyte cell health (Tyson & Green, 1987). Cultures for each treatment group (i.e., media, vehicle [0.2% DMSO], positive control inducers [multiple concentrations], and the ToxCast chemicals [multiple concentrations]) were observed and cell morphology was assessed relative to vehicle control cultures at each harvest time point (0, 6, 24, or 48 h). […] Images were evaluated at the conclusion of the study to assess changes in cell integrity and account for the effects of chemical exposure on uncharacteristic changes in concentration-dependent gene expression profiles. The results from these determinations of apparent cytotoxicity were annotated (yes/no) alongside the corresponding qNPA data for reference.At the conclusion of each treatment period, hepatocyte cultures (96-well) were washed with 1 volume of HBSS, lysed by addition of 25 ul ArrayPlate lysis buffer (HTG, Tucson, AZ), and 70 ul/well of Denaturation Oil, denatured by incubation at 95C for 10 min, and frozen at approximately -70C until analysis by nuclease protection assay (qNPA) (Roberts et al., 2007). For qNPA analysis, cell lysates were thawed at 50C for approximately 30 min, qNPA probes were added, and samples were incubated at 95C for 10 min to begin the detection process by denaturing the target RNA, dissociating the duplexes and secondary structure hybridization. At the conclusion of the hybridization period, S1 nuclease reagent was added to each sample to digest all nonprotected nucleotides at 50C for 60-90 min. […]
With `OCCOc1ccccc1`, the call was inactive.

Take `O=C(NC(=O)c1c(F)cccc1F)Nc1ccc(OC(F)(F)C(F)OC(F)(F)F)c(Cl)c1` (stereo unspecified): the call was inactive.

For the compound `CNC(=O)/C=C(\C)OP(=O)(OC)OC`, the compound was called inactive.

Take `O=[N+]([O-])/N=C1\NCCN1Cc1ccc(Cl)nc1`: the outcome was inactive.

Turning to `COc1nn(CSP(=S)(OC)OC)c(=O)s1`, the result was inactive.

In the case of `Cc1cc(C)nc(NC(=O)NS(=O)(=O)c2ccccc2C(=O)OC2COC2)n1`, the compound was classed as inactive.

Regarding `N#Cc1c(Cl)c(Cl)c(Cl)c(C#N)c1Cl`, the compound was called inactive.

On to `CC[C@H](C)[C@H]1O[C@]2(C=C[C@@H]1C)C[C@@H]1C[C@@H](C/C=C(\C)[C@@H](O[C@H]3C[C@H](OC)[C@@H](O[C@H]4C[C@H](OC)[C@@H](O)[C@H](C)O4)[C@H](C)O3)[C@@H](C)/C=C/C=C3\CO[C@@H]4[C@H](O)C(C)=C[C@@H](C(=O)O1)[C@]34O)O2` (tested in a mixture with another compound), for which the AC50 was 467 nM (active).

In the case of `CCS(=O)(=O)c1cccnc1S(=O)(=O)NC(=O)Nc1nc(OC)cc(OC)n1`, the result was inactive.

For the compound `COC(=O)c1ccccc1S(=O)(=O)NC(=O)N(C)c1nc(C)nc(OC)n1`, the outcome was inactive.

With `CCc1ccc(C(=O)NN(C(=O)c2cc(C)cc(C)c2)C(C)(C)C)cc1`, the outcome was inactive.

As for `C#CCN1C(=O)COc2cc(F)c(N3C(=O)C4=C(CCCC4)C3=O)cc21`, the call was inactive.

Regarding `Clc1ccccc1-c1nnc(-c2ccccc2Cl)nn1`, the call was inactive.

As to `O=C1c2ccccc2C(=O)N1SC(Cl)(Cl)Cl`, the compound was classed as inactive.

For the compound `[2H]C1([2H])[n+]2ccccc2-c2cccc[n+]2C1([2H])[2H]`, the outcome was inactive.

For the compound `N#CN`, the call was inactive.

`COP(=S)(OC)Oc1ccc([N+](=O)[O-])cc1`: the compound was called inactive.

`COC(=O)c1ccccc1S(=O)(=O)NC(=O)Nc1nc(C)nc(OC)n1`: the call was inactive.

Take `O=S1OCC2C(CO1)C1(Cl)C(Cl)=C(Cl)C2(Cl)C1(Cl)Cl` (stereo unspecified): the result was inactive.

As for `CCOc1nc(NC)nc(NC(=O)NS(=O)(=O)c2ccccc2C(=O)OC)n1`, the outcome was inactive.

On to `CCOCN(C(=O)CCl)c1c(C)cccc1CC`, for which the result was inactive.
